The other results are listed elsewhere or left out. Values without a mark were called inactive. Activity calls are given as the source filed them.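 How the source made its calls: active means mean activity change at or below -40%, meaning activation of 40% or more, at 20 µM; inactive means the rest.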
Target: Apoptotic protease-activating factor 1 (Homo sapiens) (UniProt O14727)
Assay: Apaf-1 activators, single-dose retest, confirmation, biochemical, fluorescence, DEVD-Rh110, 20 µM (AID 504617)
Settings: reconstituted apoptosome caspase-3 activity, at 20 µM, active compounds read low

Chain of Apoptotic protease-activating factor 1 (Homo sapiens) (O14727 whole entry, looked up): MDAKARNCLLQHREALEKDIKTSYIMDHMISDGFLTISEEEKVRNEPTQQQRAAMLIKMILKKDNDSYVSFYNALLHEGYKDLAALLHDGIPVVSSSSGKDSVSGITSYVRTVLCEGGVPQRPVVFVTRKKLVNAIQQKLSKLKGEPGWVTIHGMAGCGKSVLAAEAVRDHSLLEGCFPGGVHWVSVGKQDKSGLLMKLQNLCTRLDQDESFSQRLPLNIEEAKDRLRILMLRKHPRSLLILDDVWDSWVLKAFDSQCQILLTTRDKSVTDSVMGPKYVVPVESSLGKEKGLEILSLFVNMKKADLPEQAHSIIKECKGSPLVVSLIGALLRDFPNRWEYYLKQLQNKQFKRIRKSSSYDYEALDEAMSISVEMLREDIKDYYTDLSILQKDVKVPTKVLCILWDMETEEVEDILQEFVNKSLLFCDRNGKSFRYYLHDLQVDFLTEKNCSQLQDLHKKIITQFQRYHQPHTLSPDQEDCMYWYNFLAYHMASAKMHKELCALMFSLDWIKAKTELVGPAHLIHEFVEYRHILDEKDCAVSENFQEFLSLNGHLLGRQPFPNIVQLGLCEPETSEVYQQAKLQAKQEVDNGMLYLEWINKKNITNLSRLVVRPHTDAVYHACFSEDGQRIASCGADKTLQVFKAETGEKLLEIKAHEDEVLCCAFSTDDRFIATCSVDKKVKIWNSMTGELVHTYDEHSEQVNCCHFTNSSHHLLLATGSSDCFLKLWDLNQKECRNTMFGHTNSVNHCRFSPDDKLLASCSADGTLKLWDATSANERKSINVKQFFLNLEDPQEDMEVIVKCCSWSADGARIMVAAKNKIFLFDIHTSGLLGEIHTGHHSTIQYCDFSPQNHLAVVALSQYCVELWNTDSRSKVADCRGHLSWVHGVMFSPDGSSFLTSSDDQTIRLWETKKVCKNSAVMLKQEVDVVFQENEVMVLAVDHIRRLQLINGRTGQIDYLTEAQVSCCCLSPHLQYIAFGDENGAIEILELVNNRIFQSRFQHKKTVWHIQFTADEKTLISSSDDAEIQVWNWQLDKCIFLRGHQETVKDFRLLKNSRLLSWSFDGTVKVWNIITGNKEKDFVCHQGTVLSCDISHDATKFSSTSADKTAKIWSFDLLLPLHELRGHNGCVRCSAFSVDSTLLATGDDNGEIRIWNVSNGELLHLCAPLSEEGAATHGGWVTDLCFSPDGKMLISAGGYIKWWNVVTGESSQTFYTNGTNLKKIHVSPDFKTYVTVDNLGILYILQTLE

SMILES	activity change, negative = activation
O=C(Nc1cccc(C(F)(F)F)c1)c1cnccn1	14.9%
COC(CNC(=O)Cn1ncc2ccsc2c1=O)OC	10.8%
COc1ccc(S(=O)(=O)N2CCCCC2)cc1NC(=O)c1cc([N+](=O)[O-])ccc1N1CCOCC1	13.5%
COc1cc(C2C(C#N)=C(N)Oc3n[nH]c(-c4ccccn4)c32)cc(OC)c1OC (configuration not stated)	16.8%
O=C(Nc1ccccc1F)c1ccccc1-c1ccccc1	4.47%
C=CC1=C(C(=O)O)N2C(=O)[C@@H](NC(=O)/C(=N\OCC(=O)O)c3csc(N)n3)[C@H]2SC1	-114% (active)
CC(=O)NC(=S)NNC(=O)c1ccc(Br)cc1	17.7%
COc1cc(C(=O)NCc2nnc(SCC(=O)Nc3nc4ccc(C)cc4s3)o2)cc(OC)c1OC	8.22%
CC(=O)CCC(=O)c1ccc2ccccc2c1	13.2%
CCCC(=O)Nc1nc2ccc(NC(=O)c3c(F)c(F)c(OC)c(F)c3F)cc2s1	9.11%
Cc1cc(NC(=O)c2cccc(N3C(=O)CCC3=O)c2)no1	4.77%
COC(=O)C(C)N(C#N)c1nc(C)nc(C)n1 (configuration not stated)	10.4%
C=CCNC(=O)c1ccc(C)c(Br)c1	5.25%
CCOCCCNC(=O)c1c[nH]c2cc(C)ccc2c1=O	13.4%
O=[N+]([O-])c1ccc2nc(-c3ccccn3)[nH]c2c1	9.21%
O=C(Nc1cccc(-c2nc3ccccc3[nH]2)c1)c1ccc(C(=O)Nc2cccc(-c3nc4ccccc4[nH]3)c2)cc1	-23.1%
O=c1[nH]c2c(c(=O)n1Cc1ccccc1)CCC2	11%
CCOc1ccc(N=C2NC(=O)S/C2=C\c2ccc(O)cc2)cc1	-7.41%
COc1ccc(C2CC(c3ccccc3)Nc3ncnn32)cc1 (configuration not stated)	8.21%
COc1ccccc1OCC(=O)Nc1c2c(nn1-c1ccc(F)cc1)CS(=O)(=O)C2	9.31%
COc1cccc(C(=O)Nc2ccc(N3CCCC3)cc2)c1	7.29%
COc1ccc2c(c1)CCNC2Cc1ccc(OC)c(O)c1 (configuration not stated)	12.2%

Reference: PubChem BioAssay AID504617 (Sanford-Burnham Center for Chemical Genomics, 2011)
